Results published in PubChem BioAssay (EPA / NIEHS).
Where “and” joins values, the source holds several entries; their conditions need not be identical. Equal entries are not always repeated. Records with an inconclusive call do not appear. Calls of active or inactive are those of the source. How the source made its calls: active means hit-call score of the fitted dose curve at least 0.9, where 1 is the maximum; inconclusive means response in the unintended direction; inactive means score below 0.9.

Columns and labels:
[1] = ATG_XTT_Cytotoxicity: Cytotoxicity Assessment in the Attagene TRANS-FACTORIAL HepG2 Assay (AID 2283584);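 on AC50: cells exposed to compound for 24 h before reading; active means loss of viability signal versus DMSO baseline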
Summary of the method: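 Viability endpoint from XTT after 24 h chemical exposure of reporter-transfected human HepG2 liver cells; signal loss fitted relative to DMSO negative control.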

[2] = TOX21_p53_BLA_p2_viability: Viability Assessment in the Tox21 HCT-116 p53 Agonism Beta-lactamase Assay, Phase 2 (AID 2283591);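 further: compound exposure lasted 16 h at 37 °C; actives lower the ATP signal meaning cytotoxicity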
Summary of the method: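 Cytotoxicity readout: CellTiter-Glo ATP luminescence, 30 min at room temperature, after the beta-lactamase read. Cells were HCT116 exposed 16 h at 37C to compounds pin-transferred at 217-fold dilution from DMSO stocks.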

| SMILES | outcome [1] | outcome [2] | AC50 [1] | AC50 [2] |
| --- | --- | --- | --- | --- |
| CCC[N+](CCC)(CCC)CCC | inactive | inactive | – | – |
| COc1ccc(N)cc1 | inactive | inactive | – | – |
| O=[N+]([O-])c1c2ccccc2cc2ccccc12 | inactive | inactive | – | – |
| BrCc1ccc(Br)cc1 | inactive | inactive | – | – |
| CCC[CH2][Sn]([CH2]CCC)([CH2]CCC)[CH2]CCC | – | – | 33.9 µM (active) | 30.1 µM (active) |
| CCOC(=O)CCN(SN(C)C(=O)Oc1cccc2c1OC(C)(C)C2)C(C)C | inactive | inactive | – | – |
| CC(O)(CS(=O)(=O)c1ccc(F)cc1)C(=O)Nc1ccc(C#N)c(C(F)(F)F)c1 (configuration not stated) | inactive | inactive | – | – |
| O=NN1CCCCCCC1 | inactive | inactive | – | – |
| O=C(CCl)Nc1ccccc1 | inactive | inactive | – | – |
| OC(c1ccc(Cl)cc1)(c1ccc(Cl)cc1)c1cccnc1 | – | – | 67.7 µM (active) | 46.1 µM (active) |
| CN(C)c1ccc(N=O)cc1 | inactive | – | – | 70.1 µM (active) and 70.5 µM (active) |
| O=C(O)COc1ccc(Cl)cc1 | inactive | inactive | – | – |
| CCCCCCCCCCCCBr | inactive | inactive | – | – |
| ClCCCCl | inactive | inactive | – | – |
| O=C1C[C@@H]2OCC=C3CN4CC[C@]56c7ccccc7N1[C@H]5[C@H]2[C@H]3C[C@H]46 | inactive | inactive | – | – |
| N#Cc1ccncc1 | inactive | inactive | – | – |

| SMILES | outcome [1] | outcome [2] | AC50 [1] | AC50 [2] |
| --- | --- | --- | --- | --- |
| CCCCCCCCCCCCCCC(Br)C(=O)O (configuration not stated) | inactive | inactive | – | – |
| CCCCN(CCCCO)N=O | inactive | inactive | – | – |
| Cc1cc(SCc2sc(-c3ccc(C(F)(F)F)c(F)c3)nc2C)ccc1OCC(=O)O | inactive | – | – | 15.2 µM (active) |
| OCC(c1ccc(Cl)cc1)c1ccc(Cl)cc1 | inactive | – | – | 69.5 µM (active) |
| CCOc1ccc(N)cc1 | inactive | inactive | – | – |
| COC(=O)c1cc(Oc2ccc(Cl)cc2Cl)ccc1[N+](=O)[O-] | inactive | inactive | – | – |
| O=S1(=O)OC(c2cc(Br)c(O)c(Br)c2)(c2cc(Br)c(O)c(Br)c2)c2ccccc21 | inactive | inactive | – | – |
| Clc1cc(C(Cl)(Cl)Cl)cnc1Cl | inactive | inactive | – | – |
| [F][Sn]([c]1ccccc1)([c]1ccccc1)[c]1ccccc1 | – | – | 1.35 µM (active) | 1.6 µM (active) |
| Cc1cc(Cl)ccc1O | inactive | inactive | – | – |
| CC(C)[C@H](C(=O)OC(C#N)c1cccc(Oc2ccccc2)c1)c1ccc(OC(F)F)cc1 (some centres not stated) | inactive | inactive | – | – |
| CCN(N=O)C(N)=O | inactive | inactive | – | – |
| O=C1c2ccccc2C(=O)C1C(=O)C(c1ccccc1)c1ccc(Cl)cc1 (configuration not stated) | inactive | – | – | 29.4 µM (active) |
| Cc1ccccc1OP(=O)(Oc1ccccc1C)Oc1ccccc1C | inactive | inactive | – | – |
| Cc1cccc(C)c1NC(=O)CN1CCCC1=O | inactive | inactive | – | – |
